# Results from PubChem BioAssay (Tox21).
# Records with an inconclusive call do not appear. Entries that show only a call come without a potency. A number with no mark means an inactive call. Calls of active or inactive are those of the source. Unless noted, the call rests on the fitted dose curve; in most records, active means well fitted curve in the direction sought with a large enough effect in the repeat runs; inconclusive means weak or mixed curves; inactive means no such curve, though single readings can be large; an effect the other way counts as inactive or inconclusive.
# Tests used:
# [1] = qHTS assay to identify small molecule antagonists of the thyroid receptor (TR) signaling pathway - cell viability counter screen (AID 743064); further: nearly all actives have a fitted effect of over 50% in size; further: potency means the concentration at half of the fitted maximal effect
# Procedure, shortened: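 GH3.TRE-Luc cells, 4 h pre-plating; cpd + T3 1 nM final; 37 °C 23.5 h; CellTiter-Fluor 30 min; fluorescence read.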
# [2] = qHTS assay to identify small molecule antagonists of the thyroid receptor (TR) signaling pathway (AID 743065); further: nearly all actives have a fitted effect of over 55% in size; further: potency means the concentration at half of the fitted maximal effect; on activity, negative = inhibition: series mostly up to about 70 µM
# Procedure, shortened: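 GH3.TRE-Luc rat pituitary cells (two TREs driving luciferase) were dosed with compound, then stimulated with 1 nM T3 (final) for 23.5 h at 37 C. ONE-Glo luminescence was the read-out, with CellTiter-Fluor fluorescence as the cytotoxicity counter-screen.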
# [3] = test system: thyroid hormone receptor (rat, GH3 cells); test: qHTS assay to identify small molecule agonists of the thyroid receptor (TR) signaling pathway (AID 743066; calls by dose curve)
# [4] = qHTS assay to identify small molecule antagonists of the estrogen receptor alpha (ER-alpha) signaling pathway using the BG1 cell line - cell viability counter screen (AID 743081);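 further: compound given together with 17beta-estradiol as the ER stimulus; series mostly up to about 70 µM; nearly all actives have a fitted effect of over 45% in size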
# [5] = qHTS assay to identify small molecule that activate the aryl hydrocarbon receptor (AhR) signaling pathway - cell viability counter screen (AID 743086);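 further: HepG2 liver cells carrying the AhR DRE luciferase reporter; series mostly up to about 70 µM; nearly all actives have a fitted effect of over 45% in size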
# Procedure, shortened: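 HepG2-AhR-luc (HG2L7.5c1) cells, 4000/well, treated 24 h at 37 C with compound; viability measured as CellTiter-Fluor fluorescence after 30 min in the same wells as the luciferase read.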
# [6] = qHTS assay to identify small molecule antagonists of the peroxisome proliferator-activated receptor gamma (PPARg) signaling pathway - cell viability counter screen (AID 743194); further: nearly all actives have a fitted effect of over 55% in size
# Procedure, shortened: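 Cytotoxicity counter screen in PPARg-bla HEK293H cells, same wells as reporter assay. Compounds plus 50 nM rosiglitazone (final) for 17 h at 37 C, then viability read by CellTiter-Glo luminescence.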
# [7] = qHTS assay for small molecule agonists of the antioxidant response element (ARE) signaling pathway (AID 743202; active means well fitted activation curve with a large enough effect in the signal ratio in the repeat runs, not every such curve was filed as active; the % refers to the signal ratio)
# Procedure, shortened: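 HepG2 ARE-bla cells; 16 h treatment at 37 C; FRET-based beta-lactamase fluorescence read after 2 h substrate incubation at room temperature.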
# [8] = qHTS assay for small molecule agonists of the antioxidant response element (ARE) signaling pathway - cell viability counter screen (AID 743203; calls by dose curve; further: nearly all actives have a fitted effect of over 55% in size)
# Procedure, shortened: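 ATP content via CellTiter-Glo luminescence served as the viability measure. Cells: ARE-bla HepG2, 2,000 per well. Exposure: 16 hrs, 37C/5% CO2.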
# [9] = qHTS assay for small molecule activators of the heat shock response signaling pathway - cell viability counter screen (AID 743209); further: nearly all actives have a fitted effect of over 50% in size
# Procedure, shortened: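 Compounds dissolved in DMSO were added to overnight-plated HSE-bla HeLa cells and left 5 h at 37 C. Cell viability was quantified by luminescence using CellTiter-Glo.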
# [10] = qHTS assay for small molecule activators of the heat shock response signaling pathway (AID 743210; active means well fitted activation curve with a large enough effect in the signal ratio in the repeat runs, with a control signal flat, not every such curve was filed as active; the % refers to the signal ratio;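 further: HeLa cells with beta-lactamase reporter driven by heat shock elements; series mostly up to about 63 µM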)
# Procedure, shortened: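 Following overnight attachment, HSE-bla HeLa cells received test compounds for 5 h at 37 C; beta-lactamase activity was then detected via FRET substrate fluorescence.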
# [11] = biological target: Estrogen receptor (Homo sapiens) (UniProt P03372); test: qHTS assay to identify small molecule antagonists of the estrogen receptor alpha (ER-alpha) signaling pathway (AID 743069; active means well fitted curve in the direction sought with a large enough effect in the signal ratio in the repeat runs, not every such curve was filed as active; the % refers to the signal ratio)
# Chain of Estrogen receptor (Homo sapiens) (P03372 whole entry, looked up): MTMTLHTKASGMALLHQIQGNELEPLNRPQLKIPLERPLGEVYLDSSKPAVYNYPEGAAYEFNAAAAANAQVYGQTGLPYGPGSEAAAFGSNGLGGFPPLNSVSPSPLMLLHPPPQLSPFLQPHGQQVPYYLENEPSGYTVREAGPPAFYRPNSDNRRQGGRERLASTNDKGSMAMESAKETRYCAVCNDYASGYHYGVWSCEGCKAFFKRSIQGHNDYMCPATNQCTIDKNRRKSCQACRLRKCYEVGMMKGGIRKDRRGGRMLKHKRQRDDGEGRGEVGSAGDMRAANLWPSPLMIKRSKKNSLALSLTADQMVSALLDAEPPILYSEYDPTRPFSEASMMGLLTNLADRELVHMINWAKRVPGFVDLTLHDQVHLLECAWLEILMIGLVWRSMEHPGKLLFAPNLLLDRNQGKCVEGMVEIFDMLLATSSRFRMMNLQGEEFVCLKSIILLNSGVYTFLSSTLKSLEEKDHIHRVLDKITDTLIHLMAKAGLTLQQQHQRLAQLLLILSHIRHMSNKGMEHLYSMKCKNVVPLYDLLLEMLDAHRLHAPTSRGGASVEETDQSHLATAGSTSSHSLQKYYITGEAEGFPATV
# Procedure, shortened: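 In this cell-based reporter format, GripTite HEK293 cells harbouring ER-alpha-UAS-bla were grown overnight with 2% charcoal-stripped FBS, dosed with DMSO-dissolved compounds, then challenged with 17beta-estradiol. After 18 hr at 37C, beta-lactamase activity was detected by FRET fluorescence.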
# [12] = biological target: Estrogen receptor (Homo sapiens) (UniProt P03372); test: qHTS assay to identify small molecule agonists of the estrogen receptor alpha (ER-alpha) signaling pathway (AID 743075; calls by dose curve)
# [13] = qHTS assay to identify aromatase inhibitors - cell viability counter screen (AID 743084);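 further: cells stimulated with testosterone during compound exposure; nearly all actives have a fitted effect of over 55% in size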
# [14] = biological target: Aryl hydrocarbon receptor (Homo sapiens) (UniProt P35869); test: qHTS assay to identify small molecule that activate the aryl hydrocarbon receptor (AhR) signaling pathway (AID 743085); further: nearly all actives have a fitted effect of over 15% in size; further: potency means the concentration at half of the fitted maximal effect;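 on activation: HG2L7.5c1 human HepG2 liver cells with stably integrated DRE-driven firefly reporter; series mostly up to about 70 µM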
# Chain of Aryl hydrocarbon receptor (Homo sapiens) (P35869 whole entry, looked up): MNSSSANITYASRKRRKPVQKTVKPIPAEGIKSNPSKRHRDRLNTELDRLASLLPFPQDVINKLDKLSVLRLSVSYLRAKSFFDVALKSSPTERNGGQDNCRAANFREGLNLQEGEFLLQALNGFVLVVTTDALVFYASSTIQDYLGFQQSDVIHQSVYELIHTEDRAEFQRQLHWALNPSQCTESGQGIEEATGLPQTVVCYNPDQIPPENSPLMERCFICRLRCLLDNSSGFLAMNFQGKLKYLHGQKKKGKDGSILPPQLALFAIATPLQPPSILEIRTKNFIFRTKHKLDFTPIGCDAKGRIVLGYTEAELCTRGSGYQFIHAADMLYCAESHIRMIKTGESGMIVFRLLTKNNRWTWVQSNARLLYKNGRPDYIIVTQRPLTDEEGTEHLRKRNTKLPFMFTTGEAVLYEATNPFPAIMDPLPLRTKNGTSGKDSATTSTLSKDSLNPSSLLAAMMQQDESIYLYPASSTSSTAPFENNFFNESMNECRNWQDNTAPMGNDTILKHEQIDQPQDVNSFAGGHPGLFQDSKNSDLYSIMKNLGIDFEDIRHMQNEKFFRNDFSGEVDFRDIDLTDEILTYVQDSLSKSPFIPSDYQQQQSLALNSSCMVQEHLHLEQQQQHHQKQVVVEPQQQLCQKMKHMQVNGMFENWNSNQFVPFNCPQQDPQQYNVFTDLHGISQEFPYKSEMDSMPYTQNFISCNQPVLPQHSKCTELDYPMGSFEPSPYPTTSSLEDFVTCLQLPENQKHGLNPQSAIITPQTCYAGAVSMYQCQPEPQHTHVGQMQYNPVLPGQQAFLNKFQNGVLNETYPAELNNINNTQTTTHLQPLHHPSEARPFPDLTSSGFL
# Procedure, shortened: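 Luminescence read-out: ONE-Glo reagent, 30 min at room temperature, in HG2L7.5c1 HepG2 reporter cells treated 24 h at 37C. Viability was measured beforehand by CellTiter-Fluor fluorescence after 30 min at 37C.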
# [15] = biological target: Peroxisome proliferator-activated receptor gamma (Homo sapiens) (UniProt P37231); test: qHTS assay to identify small molecule agonists of the peroxisome proliferator-activated receptor gamma (PPARg) signaling pathway (AID 743094; active means well fitted activation curve with a large enough effect in the signal ratio in the repeat runs, not every such curve was filed as active; the % refers to the signal ratio)
# Chain of Peroxisome proliferator-activated receptor gamma (Homo sapiens) (P37231 whole entry, looked up): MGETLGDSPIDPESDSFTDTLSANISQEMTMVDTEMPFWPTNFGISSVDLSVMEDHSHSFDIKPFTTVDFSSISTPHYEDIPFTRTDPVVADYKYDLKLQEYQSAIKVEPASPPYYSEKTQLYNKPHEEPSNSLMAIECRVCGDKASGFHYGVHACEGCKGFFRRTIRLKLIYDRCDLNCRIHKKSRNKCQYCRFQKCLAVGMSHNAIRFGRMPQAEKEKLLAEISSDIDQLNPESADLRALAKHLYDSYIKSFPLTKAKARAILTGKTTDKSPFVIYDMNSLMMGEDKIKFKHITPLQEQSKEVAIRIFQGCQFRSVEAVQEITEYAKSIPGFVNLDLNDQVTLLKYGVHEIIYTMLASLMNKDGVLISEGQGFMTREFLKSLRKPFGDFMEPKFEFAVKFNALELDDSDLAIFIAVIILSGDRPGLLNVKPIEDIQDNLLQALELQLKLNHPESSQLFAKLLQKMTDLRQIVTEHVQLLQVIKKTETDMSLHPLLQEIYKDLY
# Procedure, shortened: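 Agonism was assessed in a beta-lactamase reporter system, HEK293H cells with a stably integrated UAS-bla construct under PPARg control; the 17 h treatment at 37C preceded a 1 h room-temperature FRET substrate read.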
# [16] = qHTS assay to identify small molecule antagonists of the estrogen receptor alpha (ER-alpha) signaling pathway - cell viability counter screen (AID 743074; calls by dose curve; further: nearly all actives have a fitted effect of over 45% in size)
# [17] = biological target: Estrogen receptor (Homo sapiens) (UniProt P03372); test: qHTS assay to identify small molecule agonists of the estrogen receptor alpha (ER-alpha) signaling pathway using the BG1 cell line (AID 743079); further: nearly all actives have a fitted effect of over 20% in size; further: potency means the concentration at half of the fitted maximal effect
# [18] = qHTS assay to identify small molecule antagonists of the estrogen receptor alpha (ER-alpha) signaling pathway using the BG1 cell line (AID 743080; calls by dose curve;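 further: BG1 cells stimulated with 17beta-estradiol alongside compound; series mostly up to about 70 µM; nearly all actives have a fitted effect of over 25% in size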)
# Procedure, shortened: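 After 5 days in phenol-red-free 10% charcoal-stripped FBS medium, BG1-Luc-4E2 cells were seeded, left 24 h at 37 C, co-treated with compounds and 17beta-estradiol for 21.5 h, then assayed for viability and luciferase.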
# [19] = biological target: Aromatase (Homo sapiens) (UniProt P11511); test: qHTS assay to identify aromatase inhibitors (AID 743083)
# Chain of Aromatase (Homo sapiens) (P11511 whole entry, looked up): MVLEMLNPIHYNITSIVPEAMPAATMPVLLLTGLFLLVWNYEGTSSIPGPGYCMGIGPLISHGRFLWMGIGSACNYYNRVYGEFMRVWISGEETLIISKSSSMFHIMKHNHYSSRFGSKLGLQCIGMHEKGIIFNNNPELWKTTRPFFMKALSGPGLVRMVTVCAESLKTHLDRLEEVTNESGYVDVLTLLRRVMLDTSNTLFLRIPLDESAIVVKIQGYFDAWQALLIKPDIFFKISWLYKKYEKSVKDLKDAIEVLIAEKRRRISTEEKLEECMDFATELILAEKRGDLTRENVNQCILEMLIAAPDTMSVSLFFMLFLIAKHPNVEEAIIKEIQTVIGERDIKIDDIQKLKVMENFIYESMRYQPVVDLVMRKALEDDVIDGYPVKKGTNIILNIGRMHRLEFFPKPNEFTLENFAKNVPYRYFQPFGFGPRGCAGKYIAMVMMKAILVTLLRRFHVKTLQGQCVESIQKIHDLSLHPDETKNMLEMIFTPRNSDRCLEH
# [20] = biological target: Peroxisome proliferator-activated receptor gamma (Homo sapiens) (UniProt P37231); test: qHTS assay to identify small molecule antagonists of the peroxisome proliferator-activated receptor gamma (PPARg) signaling pathway (AID 743191; calls by dose curve; further: series mostly up to about 63 µM; nearly all actives have a fitted effect of over 30% in size)
# Procedure, shortened: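 GeneBLAzer PPARg UAS-bla HEK293H cells, 5 h post-plating, exposed to compounds 17 h at 37C. LiveBLAzer B/G FRET substrate added for 1 h at room temperature; beta-lactamase reporter read by fluorescence intensity.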
smiles,measurement,setting,value
CCCCCCCCCCCCCCC,Potency,[1],inactive
same,Potency,[2],inactive
same,Potency,[3],inactive
same,outcome,[4],inactive
same,Potency,[5],inactive
same,Potency,[6],inactive
same,Potency,[7],inactive
same,outcome,[8],inactive
same,outcome,[9],inactive
same,outcome,[10],inactive
c1cc(CN2CCCCC2)cc(OCCCNc2nc3ccccc3s2)c1,Potency,[1],11.9 µM (active)
same,Potency,[2],23.7 µM (active)
same,Potency,[11],inactive
same,Potency,[12],inactive
same,outcome,[4],inactive
same,Potency,[13],inactive
same,Potency,[14],26.6 µM (active)
same,outcome,[15],inactive
same,Potency,[7],inactive
same,outcome,[8],inactive
same,outcome,[9],inactive
same,outcome,[10],inactive
O=C(O)C(O)[C@H](O)[C@@H](O)[C@H](O)[C@H](O)CO (stereo partly drawn),Potency,[1],inactive
same,Potency,[3],inactive
same,Potency,[11],inactive
same,outcome,[16],inactive
same,Potency,[12],inactive
same,Potency,[17],inactive
same,Potency,[18],inactive
same,outcome,[4],inactive
same,Potency,[19],inactive
same,Potency,[13],inactive
same,Potency,[14],inactive
same,Potency,[5],inactive
same,outcome,[15],inactive
same,outcome,[20],inactive
same,Potency,[6],inactive
same,Potency,[7],inactive
same,outcome,[8],inactive
same,outcome,[9],inactive
same,outcome,[10],inactive
COC(=O)[C@H]1[C@H]2C[C@@H]3c4[nH]c5cc(OC)ccc5c4CCN3C[C@H]2C[C@@H](OC(=O)COc2ccc(OC)cc2)[C@@H]1OC,Potency,[1],inactive
same,Potency,[2],23.7 µM (active)
same,outcome,[16],inactive
same,Potency,[12],inactive
same,Potency,[17],inactive
same,outcome,[4],inactive
same,Potency,[19],inactive
same,Potency,[13],inactive
same,Potency,[5],inactive
same,Potency,[6],inactive
same,outcome,[8],inactive
same,outcome,[9],inactive
CC(C)=CCC/C(C)=C/C(=O)O,Potency,[1],inactive
same,Potency,[3],inactive
same,Potency,[11],inactive
same,outcome,[16],inactive
same,Potency,[12],inactive
same,Potency,[17],inactive
same,Potency,[18],inactive
same,outcome,[4],inactive
same,Potency,[19],inactive
same,Potency,[13],inactive
same,Potency,[14],inactive
same,Potency,[5],inactive
same,Potency,[6],inactive
same,outcome,[8],inactive
same,outcome,[9],inactive
same,outcome,[10],inactive
COc1cc(C)cc(O)c1,Potency,[1],inactive
same,Potency,[2],inactive
same,Potency,[3],inactive
same,outcome,[16],inactive
same,outcome,[4],inactive
same,Potency,[19],inactive
same,Potency,[13],inactive
same,Potency,[5],inactive
same,outcome,[15],inactive
same,outcome,[8],inactive
same,outcome,[9],inactive
same,outcome,[10],inactive
NCC[C@H](O)C(=O)N[C@@H]1C[C@H](N)[C@@H](O[C@H]2O[C@H](CN)[C@@H](O)[C@H](O)[C@H]2O)[C@H](O)[C@H]1O[C@H]1O[C@H](CO)[C@@H](O)[C@H](N)[C@H]1O,Potency,[1],inactive
same,Potency,[3],inactive
same,Potency,[11],inactive
same,outcome,[16],inactive
same,Potency,[12],inactive
same,Potency,[17],23.7 µM (active)
same,Potency,[18],inactive
same,outcome,[4],inactive
same,Potency,[19],inactive
same,Potency,[13],inactive
same,Potency,[14],inactive
same,Potency,[5],inactive
same,outcome,[15],inactive
same,"ratio activity, negative = inhibition",[20],0.895% [at 0.55 µM]
same,"activity change, negative = cytotoxicity",[6],0.328% [at 0.55 µM]
same,activation,[7],2.58% [at 0.756 µM]
same,"viability change, negative = cytotoxic",[8],-0.425% [at 0.756 µM]
same,"activity change, negative = cytotoxicity",[9],-14.9% [at 0.55 µM]
same,activation,[10],0.848% [at 0.55 µM]
CC(C)(O)c1ccccc1,Potency,[1],inactive
same,Potency,[3],inactive
same,Potency,[11],inactive
same,outcome,[16],inactive
same,Potency,[12],inactive
same,Potency,[17],inactive
same,Potency,[18],inactive
same,outcome,[4],inactive
same,Potency,[19],inactive
same,Potency,[13],inactive
same,Potency,[14],inactive
same,Potency,[5],inactive
same,outcome,[15],inactive
same,outcome,[20],inactive
same,Potency,[6],inactive
same,Potency,[7],inactive
same,outcome,[8],inactive
same,outcome,[9],inactive
same,outcome,[10],inactive
CCN1CCN(c2cc3c(cc2F)c(=O)c(C(=O)O)cn3C2CC2)CC1,Potency,[1],inactive
same,Potency,[2],inactive
same,Potency,[3],inactive
same,outcome,[16],inactive
same,outcome,[4],inactive
same,Potency,[19],inactive
same,Potency,[14],inactive
same,outcome,[15],inactive
same,outcome,[20],inactive
same,Potency,[6],inactive
same,outcome,[8],inactive
same,outcome,[9],inactive
same,outcome,[10],inactive
N#CC1(O)CCCCC1,Potency,[1],inactive
same,Potency,[2],inactive
same,Potency,[3],inactive
same,outcome,[16],inactive
same,outcome,[4],inactive
same,Potency,[13],inactive
same,Potency,[14],inactive
same,outcome,[15],inactive
same,outcome,[20],inactive
same,outcome,[8],inactive
same,outcome,[9],inactive
same,outcome,[10],inactive
CCCCCCCCCCCCI,Potency,[1],inactive
same,Potency,[2],inactive
same,Potency,[3],inactive
same,outcome,[16],inactive
same,outcome,[4],inactive
same,Potency,[5],inactive
same,Potency,[6],inactive
same,Potency,[7],inactive
same,outcome,[8],inactive
same,outcome,[9],inactive
same,outcome,[10],inactive
Oc1ccc2c(c1)OC[C@@H](N1CCC(O)(c3ccc(F)cc3)CC1)[C@H]2O,Potency,[1],inactive
same,Potency,[2],inactive
same,outcome,[16],inactive
same,Potency,[12],inactive
same,Potency,[17],9.44 µM (active)
same,outcome,[4],inactive
same,Potency,[19],inactive
same,Potency,[13],inactive
same,Potency,[5],inactive
same,outcome,[15],inactive
same,outcome,[20],inactive
same,Potency,[6],inactive
same,outcome,[8],inactive
same,outcome,[9],inactive
same,outcome,[10],inactive
C=C[Si](OC)(OC)OC,Potency,[1],inactive
same,Potency,[3],inactive
same,Potency,[11],inactive
same,outcome,[16],inactive
same,Potency,[12],inactive
same,Potency,[17],inactive
same,Potency,[18],inactive
same,outcome,[4],inactive
same,Potency,[19],inactive
same,Potency,[13],inactive
same,Potency,[14],inactive
same,Potency,[5],inactive
same,outcome,[15],inactive
same,outcome,[20],inactive
same,Potency,[6],inactive
same,Potency,[7],inactive
same,outcome,[8],inactive
same,outcome,[9],inactive
same,outcome,[10],inactive
CC(=O)OC(C)(C)C,Potency,[1],inactive
same,Potency,[3],inactive
same,Potency,[11],inactive
same,outcome,[16],inactive
same,Potency,[12],inactive
same,Potency,[17],inactive
same,Potency,[18],inactive
same,outcome,[4],inactive
same,Potency,[19],inactive
same,Potency,[13],inactive
same,Potency,[14],inactive
same,Potency,[5],inactive
same,outcome,[15],inactive
same,outcome,[20],inactive
same,Potency,[6],inactive
same,Potency,[7],inactive
same,outcome,[8],inactive
same,outcome,[9],inactive
same,outcome,[10],inactive
